Where “and” joins values, the source holds several entries; their conditions need not be identical. Equal values may be shown once. Entries with a potency or affinity are not part of this list.

The test system of the first assay is Staphylococcus aureus. The settings on record: Concentration 32 ug.mL-1; ASSAY_TEST Inhibition of Bacterial Growth; detection method Absorption (OD600); MEDIA CAMHB; plate type 384well; NBS; CORNING #3640; time 18 hr, 32 ug/mL.
On to `C[C@]12CC[C@@](c3ccc(C(F)(F)F)cc3)(O1)[C@H]1C=C[C@H](OC(=O)c3ccccc3)[C@H]12`, for which the Inhibition is 20.36% and 17.47%.

For `C[C@]12CC[C@@](C3CC3)(O1)[C@H]1C=C[C@H](OC(=O)c3ccccc3)[C@H]12`, the Inhibition was 14.3% and 9.5%.

Take `C[C@]12CC[C@@](c3ccccc3)(O1)[C@H]1C=C[C@H](OC(=O)c3ccccc3)[C@H]12`: the Inhibition was 15.6% and 15.32%.

In the next assay the test system is Escherichia coli. The settings on record: Concentration 32 ug.mL-1; ASSAY_TEST Inhibition of Bacterial Growth; detection method Absorption (OD600); MEDIA CAMHB; plate type 384well; NBS; CORNING #3640; time 18 hr.
Turning to `C=C1CC(C(=O)OC)(C(=O)OC)C[C@@H]1[C@H](c1ccccc1)n1ccc2ccccc21`, the Inhibition amounted to 2.95%.

With `C[C@]12CC[C@@](C)(O1)[C@H]1C=C[C@H](OC(=O)c3ccccc3)[C@H]12`, the Inhibition came to 0.47%.

With `C[C@]12CC[C@@](C3CCCC3)(O1)[C@H]1C=C[C@H](OC(=O)c3ccccc3)[C@H]12`, the Inhibition turned out to be 7.38%.

On to `C[C@]12CC[C@@H](O1)[C@H]1C=C[C@H](OC(=O)c3ccccc3)[C@H]12`, for which the Inhibition is given as 2.42%.

As to `C=C1CC(COCc2ccc(OC)cc2)(COCc2ccc(OC)cc2)C[C@@H]1[C@@H](Nc1ccc(Br)cc1)c1ccccc1`, the Inhibition is -13.28%.

For the molecule `C[C@@H]1CC(=O)C=C2C(=O)[C@@H]3[C@@H](C3(C)C)[C@]21C`, the Inhibition was 3.69%.

In the case of `C=C1CC(C(=O)OC)(C(=O)OC)C[C@@H]1[C@H](c1ccccc1)n1ccc2ccc(Cl)cc21`, the Inhibition turned out to be 1.22%.

In the case of `C=C1CC(C(=O)OC)(C(=O)OC)C[C@@H]1[C@@H](NS(=O)(=O)c1ccc(C)cc1)c1ccccc1`, the Inhibition is on record as -0.02%.

Consider `C[C@]12CC[C@@](c3ccc4ccccc4c3)(O1)[C@H]1C=C[C@H](OC(=O)c3ccccc3)[C@H]12`, for which the Inhibition is recorded as -2.58%.

As to `C=C1CC(COC)(COC)C[C@@H]1[C@@H](Nc1ccc(Br)cc1)c1ccccc1`, the Inhibition is -1.74%.

`C=C1CC2(COC(C)(C)OC2)C[C@@H]1[C@@H](Nc1ccc(Br)cc1)c1ccccc1`: the Inhibition amounted to 2.09%.

The assay is the same for the next values; noted with them: Concentration 32 ug.mL-1; ASSAY_TEST Inhibition of Bacterial Growth; detection method Absorption (OD600); MEDIA CAMHB; plate type 384well; NBS; CORNING #3640; time 18 hr, 32 ug/mL.
Turning to `C[C@]12CC[C@@](c3ccc(C(F)(F)F)cc3)(O1)[C@H]1C=C[C@H](OC(=O)c3ccccc3)[C@H]12`, the Inhibition is 2.03% and 5%.

As to `C[C@]12CC[C@@](C3CC3)(O1)[C@H]1C=C[C@H](OC(=O)c3ccccc3)[C@H]12`, the Inhibition was -1.08% and -3.45%.

`C[C@]12CC[C@@](c3ccccc3)(O1)[C@H]1C=C[C@H](OC(=O)c3ccccc3)[C@H]12`: the Inhibition was -5.43% and -1.36%.

These data come from ChEMBL document CHEMBL4513151, “CO-ADD screening of Institut Català d'Investigació Química (Spain) compounds”.
